# Experimental data taken from the supplement of paper PMC12494721.
# Counter-ions that a name gives are not always drawn.
# Test system: Escherichia coli IAI1
# Test: growth (OD595) fold change vs plate DMSO controls (fold change (ratio)); higher = more growth
# Conditions: incubation time: 27 h, anaerobic, 37 °C
# Outline: (§1)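 Anaerobic 27 h, 37 °C mGAM 96-well cultures were shaken, then read for absorbance at 595 nm. Values were blank-subtracted and corrected for compound background using 20 µM compound solutions in water. A calibration factor of 5 converted them to OD. Growth is the fold change versus the median of plate DMSO controls. Fold changes above 1.5 were set to NA, and values are the mean of 2 biological replicates.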
row,Structure (SMILES),growth
1,Cc1cc2c(cc1S(N)(=O)=O)S(=O)(=O)CCC2 [Meticrane] (20 µM),1.03
2,OC[C@@H](O)[C@@H](O)[C@@H](O)[C@@H](O)CO [Allitol] (50 µM),1.08
3,Cc1c(N(C)C)c(=O)n(-c2ccccc2)n1C [Amidopyrine] (20 µM),1.02

# Test system: Klebsiella aerogenes DSM 30053
# Test: as above
# Conditions: incubation time: 27 h, anaerobic, 37 °C
# Outline: as §1
row,Structure (SMILES),growth
1,Oc1c(Cl)cc(Cl)c2cccnc12 [Chloroxine] (20 µM),1.02
2,O=C1NCCN1CCN1CCC(c2cn(-c3ccc(F)cc3)c3ccc(Cl)cc23)CC1 [Sertindole] (20 µM),1.09
3,CCSc1ccc2c(c1)N(CCCN1CCN(C)CC1)c1ccccc1S2 [Thiethylperazine maleate] (20 µM),1.17
4,Cc1ccsc1/C=C/C1=NCCCN1C [Morantel tartrate] (20 µM),1.08
5,COc1cc(C)nc(-n2nc(C)cc2OC)n1 [Epirizole] (20 µM),1
6,CCC1(c2ccccc2)NC(=O)N(C)C1=O (stereo not drawn) [Mephenytoin] (20 µM),1.11
7,CCCCCCCC/C=C\CCCCCCCCCCCC(=O)O [Erucic acid] (20 µM),1.04
8,C#CCN(C)CCCOc1ccc(Cl)cc1Cl [Clorgyline hydrochloride] (20 µM),0.95
9,CC1=NN(c2ccccc2)C(=O)C1 [Edaravone] (20 µM),1.02
10,CC(=O)N[C@H]1[C@H]([C@H](O)[C@H](O)CO)OC(C(=O)O)=C[C@@H]1NC(=N)N [Zanamivir] (20 µM),0.977
11,Cc1ccc(S(=O)(=O)NC(=O)NN2CCCCCC2)cc1 [Tolazamide] (20 µM),1.04
12,CN1CCN(C2=Nc3cc(Cl)ccc3Nc3ccccc32)CC1 [Clozapine] (20 µM),0.984
13,CCCNC(C)(C)C(=O)Nc1ccccc1C [Quatacaine] (20 µM),0.979
14,CN(C)c1cc(NC(=O)CNC(C)(C)C)c(O)c2c1C[C@H]1C[C@H]3[C@H](N(C)C)C(=O)C(C(N)=O)=C(O)[C@@]3(O)C(=O)C1=C2O [Tigecycline] (20 µM),1.18
15,CCOC(=O)[N-]c1c[n+](N2CCOCC2)no1 [Molsidomine] (20 µM),0.98
16,CCN(CC)CCOC(=O)C(Cc1cccc2ccccc12)CC1CCCO1 (stereo not drawn) [Nafronyl oxalate] (20 µM),0.993
17,CCN(CC)CCOC(=O)C1(C2CCCCC2)CCCCC1 [Dicyclomine hydrochloride] (20 µM),0.998
18,CC[C@H]1OC(=O)[C@H](C)[C@@H](O[C@H]2C[C@@](C)(OC)[C@@H](O)[C@H](C)O2)[C@H](C)[C@@H](O[C@@H]2O[C@H](C)C[C@H](N(C)C)[C@H]2O)[C@](C)(O)C[C@@H](C)C(=O)[C@H](C)[C@@H](O)[C@]1(C)O [Erythromycin] (20 µM),1.16
19,NC(=O)NS(=O)(=O)c1ccc(N)cc1 [Sulfacarbamide] (20 µM),0.993
20,O=c1[nH]cc(F)c(=O)[nH]1 [5-fluorouracil] (20 µM),0.897
21,NC(=O)N/N=C/c1ccc([N+](=O)[O-])o1 [Nitrofural] (20 µM),0.973
22,COC(=O)C1=C(C)NC(C)=C(C(=O)OC2CCCN(Cc3ccccc3)C2)C1c1cccc([N+](=O)[O-])c1 (stereo not drawn) [Benidipine hydrochloride] (20 µM),1.02
23,CCNC(=O)CCC/C=C\C[C@@H]1[C@@H](/C=C/[C@@H](O)CCc2ccccc2)[C@H](O)C[C@@H]1O [Bimatoprost] (20 µM),1.02
24,CN(Cc1ccc(C(C)(C)C)cc1)Cc1cccc2ccccc12 [Butenafine hydrochloride] (20 µM),0.979
25,CN1CCC(OC(c2ccccc2)c2ccccc2)CC1 [Diphenylpyraline hydrochloride] (20 µM),0.989
26,c1ccc2cc3c(ccc4ccccc43)cc2c1 [Benz[a]anthracene] (20 µM),1.02
27,CC1=C(C(=O)O)N2C(=O)[C@@H](NC(=O)[C@H](N)c3ccccc3)[C@H]2SC1 [Cephalexin monohydrate] (20 µM),0.98
28,CNc1ncnc2c1ncn2[C@@H]1O[C@H](CO)[C@@H](O)[C@H]1O [N6-methyladenosine] (20 µM),1.02
29,Cn1nnc2c(C(N)=O)ncn2c1=O [Temozolomide] (20 µM),0.992
30,CN[C@@H]1[C@H](O[C@H]2[C@H](O[C@H]3[C@H](O)[C@@H](O)[C@H](N=C(N)N)[C@@H](O)[C@@H]3N=C(N)N)O[C@@H](C)[C@]2(O)C=O)O[C@@H](CO)[C@H](O)[C@H]1O [Streptomycin sulfate] (20 µM),0.957
